{
  "source": "PubChem BioAssay (NCATS)",
  "note": "Inconclusive results are not listed. Values without a mark were called inactive. Active and inactive are the calls of the source. Calls come from the whole dose curve; as a rule, active = well fitted curve in the direction sought with a large enough effect; inconclusive = small, poorly fitted or top-dose-only effect, or another doubt; inactive = no such curve, though single readings can be large; an effect the other way counts as inactive or inconclusive.",
  "data": [
    {"assay": "High Content Imaging Cell-Based qHTS for Inhibitors of the mTORC1 Signaling Pathway in MEF Cells (AID 2667); note: potency is the fitted concentration of half-maximal effect;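 for activity change, negative = inhibition: Tsc2-/- p53-/- MEFs stably re-expressing wild-type Tsc2 exposed 24 h; plate controls were DMSO wells for no effect and rapamycin control wells for full effect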", "conditions": "series mostly up to 38.3 µM; activity change, negative = inhibition: at the top concentration", "summary_of_the_method": "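Tsc2-/-, p53-/- MEFs stably re-expressing WT Tsc2, grown in DMEM + 10% FBS, were treated with compounds for 24 hrs at 37 degree Celsius, fixed, and stained with Alexa-488 phospho-rpS6 Ser235/236 antibody plus Hoechst; results given as % positive cells.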", "units": {"activity change, negative = inhibition": "%"}, "values": [
      {"smiles": "CC(N=C(NC#N)Nc1ccncc1)C(C)(C)C", "note": "(stereo unspecified)", "activity change, negative = inhibition": -100},
      {"smiles": "Cc1ccc(/C(=C\\CN2CCCC2)c2ccccn2)cc1", "activity change, negative = inhibition": -100},
      {"smiles": "NC(=O)c1cn(Cc2c(F)cccc2F)nn1", "activity change, negative = inhibition": -100},
      {"smiles": "CCN(CC)CCOCCOC(=O)C1(c2ccccc2)CCCC1", "activity change, negative = inhibition": -100},
      {"smiles": "COCCCC/C(=N\\OCCN)c1ccc(C(F)(F)F)cc1", "activity change, negative = inhibition": -100},
      {"smiles": "Cc1nc2ccccn2c(=O)c1CCN1CCC(C(=O)c2ccc(F)cc2)CC1", "activity change, negative = inhibition": -100},
      {"smiles": "NC1=NCC2c3ccccc3Cc3ccccc3N12", "note": "(stereo unspecified)", "activity change, negative = inhibition": -100},
      {"smiles": "COC(=O)[C@@H](N)Cc1ccc(O)c(O)c1", "activity change, negative = inhibition": -100},
      {"smiles": "CCCN1C[C@H](CSC)C[C@@H]2c3cccc4[nH]cc(c34)C[C@H]21", "activity change, negative = inhibition": -100},
      {"smiles": "Cc1cccc(C)c1NC(=O)C(C)N", "note": "(stereo unspecified)", "activity change, negative = inhibition": -100},
      {"smiles": "COc1ccc([C@@H]2Sc3ccccc3N(CCN(C)C)C(=O)[C@@H]2OC(C)=O)cc1", "activity change, negative = inhibition": -100},
      {"smiles": "Cc1scc2c1N(C(=O)CN1CCN(C)CC1)c1ccccc1NC2=O", "activity change, negative = inhibition": -100},
      {"smiles": "C[C@]12CCC(=O)C=C1CC[C@@H]1[C@@H]2CC[C@@]2(C)[C@H]1CC[C@]2(O)C(=O)CO", "activity change, negative = inhibition": -100},
      {"smiles": "CCn1cc(C(=O)O)c(=O)c2cc3c(cc21)OCO3", "activity change, negative = inhibition": -100},
      {"smiles": "CC(C)(C)c1ccc(C(=O)CCCN2CCC(OC(c3ccccc3)c3ccccc3)CC2)cc1", "Potency": "4.65 µM (active)"},
      {"smiles": "CN(C)C/C=C(/c1ccc(Br)cc1)c1cccnc1", "activity change, negative = inhibition": -100},
      {"smiles": "CN1C(=O)CC[C@H]1c1cccnc1", "activity change, negative = inhibition": -100},
      {"smiles": "CN(C(=O)CCCOc1ccc2[nH]c(=O)ccc2c1)C1CCCCC1", "activity change, negative = inhibition": -100},
      {"smiles": "CC(C)(Oc1ccc(CCNC(=O)c2ccc(Cl)cc2)cc1)C(=O)O", "activity change, negative = inhibition": -100},
      {"smiles": "NC(N)=N/N=C/c1c(Cl)cccc1Cl", "activity change, negative = inhibition": -100},
      {"smiles": "CC(=O)[C@@]1(O)CC[C@H]2[C@@H]3CCC4=CC(=O)CC[C@]4(C)[C@H]3CC[C@@]21C", "activity change, negative = inhibition": -100},
      {"smiles": "C[C@@H](O)[C@H]1C(=O)N2C(C(=O)O)=C(SCCN=CN)C[C@H]12", "activity change, negative = inhibition": -100},
      {"smiles": "COc1ccc2c(c1OC)C(=O)O[C@@H]2[C@H]1c2c(cc3c(c2OC)OCO3)CCN1C", "activity change, negative = inhibition": -100},
      {"smiles": "C[C@]12CC[C@@H]3c4ccc(O)cc4C[C@@H](CCCCCCCCCS(=O)CCCC(F)(F)C(F)(F)F)[C@H]3[C@@H]1CC[C@@H]2O", "note": "(stereo partly specified)", "activity change, negative = inhibition": -100},
      {"smiles": "CCn1nc(C(=O)O)c(=O)c2cc3c(cc21)OCO3", "activity change, negative = inhibition": -100},
      {"smiles": "COC(=O)C1=C(C)NC(C)=C(C(=O)OCCN(C)Cc2ccccc2)C1c1cccc([N+](=O)[O-])c1", "note": "(stereo unspecified)", "Potency": "18.5 µM (active)"},
      {"smiles": "Brc1c(NC2=NCCN2)ccc2nccnc12", "activity change, negative = inhibition": -100},
      {"smiles": "CN(C)[C@@H]1C(=O)C(C(N)=O)=C(O)[C@@]2(O)C(=O)C3=C(O)c4c(O)ccc(Cl)c4[C@@H](O)[C@H]3C[C@@H]12", "activity change, negative = inhibition": -100},
      {"smiles": "C[N+](C)(C)CCCCCCCCCC[N+](C)(C)C", "activity change, negative = inhibition": -100},
      {"smiles": "CCOC(=O)c1cnc2c(cnn2CC)c1NN=C(C)C", "activity change, negative = inhibition": -100},
      {"smiles": "CN1C[C@H](C(=O)N[C@]2(C)O[C@@]3(O)[C@@H]4CCCN4C(=O)[C@H](Cc4ccccc4)N3C2=O)C[C@@H]2c3cccc4[nH]cc(c34)C[C@H]21", "activity change, negative = inhibition": -100},
      {"smiles": "CSc1ccc(C(=O)c2[nH]c(=O)[nH]c2C)cc1", "activity change, negative = inhibition": -100}
    ]},
    {"assay": "Cytometry Cell-Based qHTS for Inhibitors of the mTORC1 Signaling Pathway in MEF cells (AID 2668);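 note: Tsc2-/- p53-/- mouse embryonic fibroblasts stably re-expressing wild-type Tsc2; percent cells positive for phospho-rpS6 Ser235/236 relative to propidium iodide stain; plate controls were DMSO wells for no effect and 7.5 nM rapamycin control wells for full effect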", "conditions": "mTORC1 pathway readout; series mostly up to 38.3 µM; activity change, negative = inhibition: at the top concentration", "summary_of_the_method": "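Phospho-rpS6 (Ser235/236) immunofluorescence over PI signal, scored as % positive cells using thresholds from 7.5 nM rapamycin and DMSO wells, after 24 h compound exposure of WT-Tsc2-rescued Tsc2-/-, p53-/- MEFs. PI cell count recorded for viability.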", "units": {"activity change, negative = inhibition": "%"}, "values": [
      {"smiles": "CC(N=C(NC#N)Nc1ccncc1)C(C)(C)C", "note": "(stereo unspecified)", "activity change, negative = inhibition": -16.4},
      {"smiles": "Cc1ccc(/C(=C\\CN2CCCC2)c2ccccn2)cc1", "activity change, negative = inhibition": -16.6},
      {"smiles": "NC(=O)c1cn(Cc2c(F)cccc2F)nn1", "activity change, negative = inhibition": -1.58},
      {"smiles": "CCN(CC)CCOCCOC(=O)C1(c2ccccc2)CCCC1", "activity change, negative = inhibition": 9.73},
      {"smiles": "COCCCC/C(=N\\OCCN)c1ccc(C(F)(F)F)cc1", "activity change, negative = inhibition": -12.7},
      {"smiles": "Cc1nc2ccccn2c(=O)c1CCN1CCC(C(=O)c2ccc(F)cc2)CC1", "activity change, negative = inhibition": -8.88},
      {"smiles": "NC1=NCC2c3ccccc3Cc3ccccc3N12", "note": "(stereo unspecified)", "activity change, negative = inhibition": -3.64},
      {"smiles": "COC(=O)[C@@H](N)Cc1ccc(O)c(O)c1", "activity change, negative = inhibition": 5.08},
      {"smiles": "CCCN1C[C@H](CSC)C[C@@H]2c3cccc4[nH]cc(c34)C[C@H]21", "activity change, negative = inhibition": 7.26},
      {"smiles": "Cc1cccc(C)c1NC(=O)C(C)N", "note": "(stereo unspecified)", "activity change, negative = inhibition": 8.25},
      {"smiles": "COc1ccc([C@@H]2Sc3ccccc3N(CCN(C)C)C(=O)[C@@H]2OC(C)=O)cc1", "activity change, negative = inhibition": -13.1},
      {"smiles": "Cc1scc2c1N(C(=O)CN1CCN(C)CC1)c1ccccc1NC2=O", "activity change, negative = inhibition": 4.64},
      {"smiles": "C[C@]12CCC(=O)C=C1CC[C@@H]1[C@@H]2CC[C@@]2(C)[C@H]1CC[C@]2(O)C(=O)CO", "activity change, negative = inhibition": 9.16},
      {"smiles": "CCn1cc(C(=O)O)c(=O)c2cc3c(cc21)OCO3", "activity change, negative = inhibition": 4.53},
      {"smiles": "CN(C)C/C=C(/c1ccc(Br)cc1)c1cccnc1", "activity change, negative = inhibition": -4.67},
      {"smiles": "CN1C(=O)CC[C@H]1c1cccnc1", "activity change, negative = inhibition": 6.36},
      {"smiles": "CN(C(=O)CCCOc1ccc2[nH]c(=O)ccc2c1)C1CCCCC1", "activity change, negative = inhibition": -0.635},
      {"smiles": "CC(C)(Oc1ccc(CCNC(=O)c2ccc(Cl)cc2)cc1)C(=O)O", "activity change, negative = inhibition": -2.53},
      {"smiles": "CC(=O)[C@@]1(O)CC[C@H]2[C@@H]3CCC4=CC(=O)CC[C@]4(C)[C@H]3CC[C@@]21C", "activity change, negative = inhibition": 8.2},
      {"smiles": "C[C@@H](O)[C@H]1C(=O)N2C(C(=O)O)=C(SCCN=CN)C[C@H]12", "activity change, negative = inhibition": -0.34},
      {"smiles": "COc1ccc2c(c1OC)C(=O)O[C@@H]2[C@H]1c2c(cc3c(c2OC)OCO3)CCN1C", "activity change, negative = inhibition": -2.71},
      {"smiles": "C[C@]12CC[C@@H]3c4ccc(O)cc4C[C@@H](CCCCCCCCCS(=O)CCCC(F)(F)C(F)(F)F)[C@H]3[C@@H]1CC[C@@H]2O", "note": "(stereo partly specified)", "activity change, negative = inhibition": -15.8},
      {"smiles": "CCn1nc(C(=O)O)c(=O)c2cc3c(cc21)OCO3", "activity change, negative = inhibition": -0.8},
      {"smiles": "Brc1c(NC2=NCCN2)ccc2nccnc12", "activity change, negative = inhibition": 0.793},
      {"smiles": "CN(C)[C@@H]1C(=O)C(C(N)=O)=C(O)[C@@]2(O)C(=O)C3=C(O)c4c(O)ccc(Cl)c4[C@@H](O)[C@H]3C[C@@H]12", "activity change, negative = inhibition": 8.9},
      {"smiles": "C[N+](C)(C)CCCCCCCCCC[N+](C)(C)C", "activity change, negative = inhibition": 2.15},
      {"smiles": "CCOC(=O)c1cnc2c(cnn2CC)c1NN=C(C)C", "activity change, negative = inhibition": -1.94},
      {"smiles": "CN1C[C@H](C(=O)N[C@]2(C)O[C@@]3(O)[C@@H]4CCCN4C(=O)[C@H](Cc4ccccc4)N3C2=O)C[C@@H]2c3cccc4[nH]cc(c34)C[C@H]21", "activity change, negative = inhibition": 1.92},
      {"smiles": "CSc1ccc(C(=O)c2[nH]c(=O)[nH]c2C)cc1", "activity change, negative = inhibition": -3.95}
    ]}
  ]
}
